The record followed here is PubChem BioAssay (NCATS).

Values joined by “and” are separate entries in the source; they are usually repeats but may differ in a detail not shown here. Equal values may be shown once. Inconclusive results are not listed. Active and inactive are the calls of the source. Calls come from the whole dose curve; as a rule, active = well fitted inhibition curve with a large enough effect; inconclusive = small, poorly fitted or top-dose-only effect; inactive = flat fitted curve, though single readings scatter.
Potency is the fitted concentration of half-maximal effect.

In this experiment the test system is Zika virus NS2B-NS3 protease (linked construct). Description: Confirmatory screen NINDS AMC qHTS for Zika virus inhibitors (AID 1347152).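 For activity change, negative = inhibition: AMC fluorescence gain from cleaved Bz-Nle-KRR-AMC substrate over 15 min; top concentration of the series differs between compounds; 0% = no-inhibitor control and -100% = no-enzyme control.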 Note: nearly all actives have a fitted effect of over 70% in size. To be noted: Purified linked NS2B-NS3, AMC substrate fluorescence; series mostly up to 56.6 µM; activity change, negative = inhibition: at the top concentration. The source says: Assay Submitters (PI): Avindra Nath, Ph.D., National Institute of Neurological Disorders and Stroke (NINDS), Bethesda, MD Radhakrishnan Padmanabhan, Ph.D., Georgetown University (GU), Washington D.C. Zika Virus causes congenital defects, including microcephaly and is associated with Guillain-Barre syndrome, eningoencephalitis and myelitis in infected adult. […] Using a target-based approach, we hope to establish a screening paradigm to uncover novel, cell-active NS2B-NS3 protease (Zika Virus) specific inhibitors from NCATS' collection of small molecules using qHTS. […] Four assay panel was created to identify potential Zika Virus inhibitors. Namely, (1) GU unlinked NS2B-NS3 AMC tagged protease qHTS, (2) GU unlinked NS2B-NS3 Rhodamine tagged protease qHTS, (3) NINDS linked NS2B-NS3 AMC tagged protease qHTS, (4) NINDS linked NS2B-NS3 Rhodamine tagged protease qHTS. Active compounds were re-acquired and re-screened to confirm inhibition. Inhibitors were further screened against various confirmatory and counterscreens in dose response format. Early Translation Branch (ETB) National Center for Advancing Translational Sciences (NCATS), Rockville, MD National Institute of Health (NIH), Bethesda, Maryland
Materials: For the linked assay, Nath lab (NINDS) provided the purified linked NS2B-NS3 protease which is consists of hydrophilic domain of NS2B linked to the NS3 protease domain by a flexible (-[…]-) linker. Control compound aprotinin is obtained from Thermo Scientific (#78432; Waltham, Massachusetts). NS2B-NS3 AMC substrate (Bz-Nle-Lys-Arg-Arg-AMC; Nle-KRR-AMC) purchased from Bachem (#I-1995; Torrance, CA). Ac-VKTGKR-AMC purchased from Genscript or Bachem, Ac-FAAGKR-AMC purchased from Genscript, Ac-GLVKRR-AMC purchased from Genscript, Ac-LKKR-AMC purchased from Genscript. NINDS AMC linked NS2B-NS3 protease qHTS protocol: Briefly, 3 microL of Zika virus linked NS2B-NS3 protease (1 nM for linked final concentration), in assay buffer (10 mM Tris-HCl pH 8.0 with 0.01% Tween 20) was dispensed into a 1,536-well solid-bottom black plate (Greiner Bio One, Monroe, NC). Twenty-three nL of compounds (final concentration range 7.28 nM to 114 microM) or control Aprotinin (final concentration range 3.47 nM to 114 microM) were transferred via Wako Pin-tool (Wako Automation, Richmond, VA). Samples were incubated (room temperature, protected from light) for 15 minutes followed by a 1 microL AMC substrate addition of (final concentration of 10 microM; Km = 18.3 µM). Plates were then read immediately on a ViewLux High-throughput CCD imager (PerkinElmer, Waltham, MA) equipped with standard UV fluorescence optics (340(30) nm excitation, 450(20) nm emission) then incubated (room temperature, protected from light) for 15 minutes (~20% conversion). The change in fluorescence intensity over the 15-minute reaction period was normalized against no-inhibitor and no-enzyme controls and the resulting percent inhibition data were fitted to a 4-parameter Hill equation. Aprotinin was used as the intraplate control.
Background: qHTS replaces the single test concentration by a dilution series.
As to `Cc1cc(SCc2sc(-c3ccc(C(F)(F)F)cc3)nc2C)ccc1OCC(=O)O`, the Potency is 19.7 µM (active).

With `O=c1n(CCCN2CCN(c3cccc(Cl)c3)CC2)nc2ccccn12`, the Potency was 24.1 µM (active). `Cc1[nH]c(=O)c(C#N)cc1-c1ccncc1`: the “activity change, negative = inhibition” value was -12.3% (inactive). On to `CN1CCN(CCCN2c3ccccc3Sc3ccc(C(F)(F)F)cc32)CC1`, for which the “activity change, negative = inhibition” value was 17.2% (inactive). `COc1ccc(-c2ccc3c(N4CCOCC4)nc(N4C[C@@H](C)O[C@@H](C)C4)nc3n2)cc1CO`: the Potency is 27.1 µM (active).

Take `CCn1cc(C(=O)O)c(=O)c2cc(F)c(N3CCNC(C)C3)c(F)c21` (configuration not stated): the Potency is 24.1 µM (active) and 27.1 µM (active).

`CC(C)c1onc(-c2c(Cl)cccc2Cl)c1COc1ccc(/C=C/c2cccc(C(=O)O)c2)c(Cl)c1`: the Potency was 24.1 µM (active). As for `CCN(CC)CCCC(C)Nc1ccnc2cc(Cl)ccc12` (configuration not stated), the “activity change, negative = inhibition” value was 5.36% (inactive). Consider `O=C(C1CC1)N1CC[C@@H](Cn2c(-c3ccc(-c4ccc5occc5c4)cc3)nc3cnccc32)C1`, for which the Potency was 24.1 µM (active).

As to `CCCCNc1cc(C(=O)O)cc(S(N)(=O)=O)c1Oc1ccccc1`, the Potency is 27.1 µM (active). With `Cc1[nH]c(=O)c(C#N)cc1-c1ccc2nccn2c1`, the “activity change, negative = inhibition” value is 3.98% (inactive).

`CCCc1nc2c(C)cc(-c3nc4ccccc4n3C)cc2n1Cc1ccc(-c2ccccc2C(=O)O)cc1`: the Potency is 21.5 µM (active).
